Screens: PubChem, National Center for Advancing Translational Sciences (NCATS)
Hits are enriched below; roughly 19% of the tested compounds scored in any of these assays.
HT1080 IDH1KD tx: kills HT-1080 cells with IDH1 knockdown. HT-1080 IDH1 knockdown viability, ATP luminescence, 48 h. AID 686971. Potency, µM (top dose mostly 46.1 µM), for the others: at the top dose activity, negative = toxicity, hits mostly cytotoxic. 360,000 compounds, 2% hits;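 note: potency is the fitted concentration of half-maximal effect; 0% = DMSO wells and -100% = cell-free medium wells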
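Knockdown cells (IDH1KD HT-1080) received compounds 2 h after plating at 750 cells/well and were kept 48 h at 37 °C in 5% FBS RPMI. A CellTiter-Glo luminescence read gave % activity for curve fitting.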
TDP1 cell noCPT: qHTS for Inhibitors of human tyrosyl-DNA phosphodiesterase 1 (TDP1): qHTS in cells in absence of CPT; 420,000 compounds, 15% hits; DT40 Tdp1-/- hTDP1 cells, no CPT, ATP luminescence, 48 h; Potency, µM (titrated, usually from 46.2 µM), for the others: at the highest dose activity change, negative = growth inhibition, usual class: inhibitors; AID 686978, 2013; note: potency is the fitted concentration of half-maximal effect; nearly all actives have a fitted effect of over 55% in size
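DT40 Tdp1-/-;hTDP1 cells, no CPT (DMSO vehicle only), 400 cells/well; compounds pin-transferred; ≥48 hr, 37 °C; CellTiter-Glo 30 min RT dark, luminescence read.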
HT1080NT lethal: kills 2HG-producing HT-1080-NT fibrosarcoma cells; 360,000 compounds, 1.6% hits; HT-1080-NT fibrosarcoma viability, CellTiter-Glo ATP luminescence, 48 h; Potency, µM (top dose mostly 46.1 µM), inactives show at the highest dose activity, negative = less viability, hits mostly cytotoxic;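 note: NT is the 2HG producing partner of a matched IDH1 knockdown line; potency is the fitted concentration of half-maximal effect; 0% = DMSO-treated cells and -100% = media-only wells without cells; nearly all actives have a fitted effect of over 55% in size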
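Toxicity toward the 2HG-producing NT line was scored as %Activity, normalised to DMSO and no-cell wells, from CellTiter-Glo luminescence after 48 hours' treatment.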
TDP1 cell CPT: DT40-hTDP1 cell growth loss with CPT; chicken DT40 Tdp1-/-;hTDP1 cells + 20 nM CPT, ATP luminescence, 48 h; Potency, µM (doses to about 46.2 µM), for inactives: top-dose activity change, negative = growth inhibition, most hits filed as inhibitors; 420,000 compounds, 12% hits; note: potency is the fitted concentration of half-maximal effect; nearly all actives have a fitted effect of over 55% in size
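Chicken DT40 Tdp1-/- cells stably complemented with human TDP1 were seeded at 400 cells/well in medium containing 20 nM camptothecin, exposed to pin-transferred compounds, and grown at 37 °C for at least 48 hr. Viability was read as ATP luminescence.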
IL-1B inflam inh: inflammasome signaling inhibition, IL-1 beta readout; 360,000 compounds, 4.7% hits; THP-1 LPS/ATP IL-1B secretion, AlphaLISA, 16 h; active compounds read low; activity change, % at 57.5 µM; in the data active = activity change below about -50%; inconclusive = mostly about -30% to -49%
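THP-1 cells pretreated 1 hr with compounds (up to 57.5 uM final), then stimulated with LPS (250 ng/mL final) plus ATP (1.25 mM final); secreted IL-1B measured by AlphaLISA after 16 hr, decreased signal indicating inhibition.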
Active calls of the source: *; u = inconclusive; x = not tested or not shown; [ ] = dose if it differs, or a comment. Unless noted, calls come from the whole dose curve; as a rule, active = well fitted curve in the direction sought with a large enough effect; inconclusive = small, poorly fitted or top-dose-only effect, or another doubt; inactive = no such curve, though single readings can be large; an effect the other way counts as inactive or inconclusive. Unless noted, % is set by controls: 0 for no effect and ±100 for the full control effect.

SMILES | HT1080 IDH1KD tx | TDP1 cell noCPT | HT1080NT lethal | TDP1 cell CPT | IL-1B inflam inh
COc1ccccc1NC(=O)CN1CCN(CC(=O)Nc2ccc(F)cc2F)CC1 | 22.3% | -21.9% | -0.1% | -26.7% | 37.0
O=C(NC1CCCCC1)c1cc(Cl)nc2ccccc12 | 0.4% | -18.6% | -1.7% | -7.4% | 20.6
CCCCCCN1C[C@H](O)[C@@H](n2cc(-c3ccc(F)cc3)nn2)C[C@@H]1c1ccc(Cl)cc1 | -2.7% | 18.4µM* | 2.4% | u | -26.9
Cc1ccc(Cl)cc1N1CCN(C(=O)c2cnn(C(C)(C)C)c2C2CCN(C(=O)OC(C)(C)C)CC2)CC1 | x | u | x | 25.9µM* | x
CC(=O)c1ccc(-n2cc(-c3ccc(C(C)(C)C)cc3)[n+]3c2SCCC3)cc1 | u | 0.164µM* | u | 0.206µM* | -24.8
COc1ccc(C2=CC(=O)OC3(CCCC3)O2)cc1 | 4.6% | -15.3% | 1.1% | -16.5% | 21.3
COc1ccc(-c2cc3ccccc3oc2=O)cc1NC(=O)c1ccc(Br)o1 | -29.4% | u | -12.9% | -19.5% | -6.1
COc1cc2c(c3oc(=O)cc(CC(=O)O)c13)CCC(C)(C)O2 | 0.0% | -13.8% | 8.3% | 8.6% | 8.2
c1ccc(-c2nc(N3CCOCC3)cc(N3CCOCC3)n2)cc1 | -4.5% | -17.3% | -10.0% | -26.6% | u
COc1ccc(-c2cn(Cc3ccc4c(c3)C(=O)c3ccccc3C4=O)nn2)cc1 | 11.2% | u | -0.8% | u | -7.1
Cc1cc(NC(=O)CN2C(=O)NC3(CCC(C)CC3)C2=O)no1 (stereo unspecified) | 16.5% | -16.1% | 8.5% | -16.5% | 10.2
CC(C)(C)NC(=O)C(c1ccc(-c2ccccc2)cc1)N(C[C@H]1CC[C@@H]([C@@H]2CC[C@H](CO)O2)O1)C(=O)c1cccc(Cl)c1 (stereo partly specified) | -23.5% | u | -1.6% | u | -65.4*
CC(=O)c1c(C)[nH]c(C(=O)OCC(=O)NCCC2=CCCCC2)c1C | -25.5% | u | -11.0% | u | 5.8
CCN(CC)C(=O)C1=C(C)N(Cc2ccc(C(C)(C)C)cc2)C(=O)C(CC(=O)NC(c2ccccc2)c2ccccc2)C1 (stereo unspecified) | u | 11.6µM* | u | 13µM* | u
CCOc1cc(/C=C2\CN(C)C/C(=C\c3ccc(O)c(OCC)c3)C2=O)ccc1O | 4.61µM* | 2.31µM* | 4.11µM* | 5.17µM* | -105.4*
COc1ccc(OC)c(CCNC(=O)CCCc2nnc3n(C)c(=O)c4sccc4n23)c1 | -0.4% | -13.7% | -14.1% | u | 19.4
O=c1[nH]c(=S)ccn1C1OC(CO)C(O)C1O (stereo unspecified) | -22.0% | u | u | u | 4.1
CN1CCCN(Cc2nc(-c3cccc(C(F)(F)F)c3)no2)CC1 | -12.5% | 16.4µM* | -8.3% | u | -14.4
Cc1cc(C(=O)Nc2c(C)nn(Cc3c(Cl)cccc3Cl)c2C)no1 | u | -21.1% | u | -1.1% | 30.6
O=C(CSc1nc2ccccc2c(=O)[nH]1)Nc1ccc(S(=O)(=O)N2CCCC2)cc1 | u | u | u | 16.4µM* | 38.2
O=C(NCC1Cc2cc(-c3cncnc3)cc(Cl)c2O1)c1cccc(Cn2cccn2)c1 (stereo unspecified) | x | -25.3% | x | 3.3%[9.04 µM] | x
COc1ccc(N2C(=O)CC(N3CCN(c4ccc(Cl)cc4)CC3)C2=O)cc1 (stereo unspecified) | -5.4% | 10.9% | -0.7% | 1.7% | -50.6*
Cc1ccc(C)c(CSc2nc3ccncc3n2Cc2nc(-c3ccccc3Cl)oc2C)c1 | x | u | x | 20.6µM* | x
COc1cccc(N(C(=O)c2snc(C(N)=O)c2N)C(C(=O)NCc2ccccc2)c2ccc(O)cc2)c1 (stereo unspecified) | -3.6% | 18.4µM* | -17.1% | u | -53.0*
Cc1oc2ccc(O)c(CN3CCOCC3)c2c1C(=O)Nc1ccc(C(C)C)cc1 | x | 16.4µM* | x | 16.4µM* | x
SMILES | HT1080 IDH1KD tx | TDP1 cell noCPT | HT1080NT lethal | TDP1 cell CPT | IL-1B inflam inh
COc1ccc(CCN2CC(C(=O)NCCc3cccc(F)c3)CCC2=O)cc1 (stereo unspecified) | 0.2% | 4.2% | -6.2% | -5.8% | -5.6
CCCSc1ncc(Cl)c(C(=O)Nc2sc3c(c2C(=O)NCCCOC)CCCC3)n1 | x | 11.2µM* | x | 12.6µM* | x
CC(NC(=O)c1ccccc1Cl)C1CC2CCC1C2 (stereo unspecified) | -4.0% | -8.5% | 6.3% | 0.3% | 26.3
Cc1ccccc1S(=O)(=O)Nc1nc2ccccc2nc1N1CCOCC1 | 4.0% | 1.2% | 0.5% | 7.3% | 3.3
C=CCS/C(N)=N\N=C\c1cc(Br)cc([N+](=O)[O-])c1O | -17.3% | 7.31µM* | -13.4% | u | 8.7
CC(C)c1ccc(S(=O)(=O)N2CCN(C(=O)Cc3ccsc3)CC2)cc1 | -14.3% | -26.0% | -2.6% | u | -1.3
Cc1ccccc1C(C(=O)NCc1ccco1)N(CC1CCCO1)C(=O)Cn1nnc2ccccc21 (stereo unspecified) | 13.0% | -28.3% | -3.2% | u | -14.4
COC(=O)c1[nH]c(=O)c2ccccc2c1OCc1ccccc1 | -2.0% | -16.7% | 0.1% | -15.2% | 16.2
COc1ccc(N2CCN(S(=O)(=O)c3ccc4c(c3)NC(=O)CC(=O)N4)CC2)cc1 | -1.7% | 2.8% | 1.1% | -28.9% | 32.8
COc1ccc2[nH]c3c(c2c1)CCN1C(=O)C(CC(=O)NCCCN(C)C)C[C@H](C(=O)N(C(C)C)C(C)C)[C@@]31C (stereo partly specified) | 0.8% | -6.5% | -2.4% | -2.5% | -1.4
N#Cc1ccc(-c2ccccc2)nc1SCCN1CCOCC1 | -19.2% | u | -1.6% | -29.6% | -75.3*
CC(C)Cn1c(N)c(S(=O)(=O)c2cccs2)c2nc3ccccc3nc21 | -9.7% | u | -3.8% | 16.4µM* | u
Cn1nc([N+](=O)[O-])nc1S(C)(=O)=O | 16.4µM* | 4.61µM* | 16.4µM* | 4.61µM* | -100.9*
O=C(CSc1n[nH]c(-c2ccccc2)n1)Nc1ncccn1 | 15.3% | -10.4% | 8.6% | 11.1% | -6.7
